# Rows were chosen to be rich in hits. Some 12% of all compounds tested hit in one or more screens of this group.
# WT yeast gro inh: growth inhibition of WT yeast, mitochondrial fusion screen; inhibition, % at 10 µM; AID 1362; mitochondrial fusion phenotypic screen, WT strain; hit rate 2.1% among 190,000; in the data active means inhibition above about 58%; tested in S. cerevisiae
# Ins promoter up: MIN6 insulin promoter up-regulation. MIN6 insulin promoter-GFP reporter, high-content imaging; hits give high values. z-score at 5 µM. hit rate 0.3% among 190,000;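 active means z-score above 3 at 5 µM with at least 500 cells counted in the well; inconclusive means wells under 500 cells, flagged as cytotoxic or low count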
# Insulin prom inh: TRM-6 insulin promoter activity inhibition; inhibition, % at 2 µM; hit rate 0.9% among 130,000; TRM-6 cells (human fetal islet line), insulin promoter-eGFP reporter, imaging; reporter expression induced with tamoxifen;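 active means inhibition above the mean plus 3 SD, with well images judged a real hit on visual review, cut at about 60% in these data, passing the limit was not always enough; inconclusive means inhibition over the cutoff but images rejected on review; inactive means inhibition not above the cutoff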
# KCC2 mod: KCC2 (human) Cl- transport modulation | KCC2 cells, thallium flux FluoZin-2 fluorescence | hit rate 2.2% among 190,000 | Q9H2X9 | B-score of Tl+ flux slope (higher = more flux/activation; lower = inhibition) at 10 µM;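 active means thallium flux slope and its plate-corrected score both differing from the plate sample mean at a set confidence after two filtering rounds, in either direction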;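 further: slope of fluorescence scaled to starting intensity during 10 to 20 s after thallium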
# ROMK mod: modulates human ROMK potassium channel activity. P48048. hit rate 2% among 130,000. Tet-inducible ROMK, thallium flux fluorescence; actives lie on both sides. AID 1918. B-score at 10 µM;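 active means signal ratio slope over the read window, or its plate-corrected B-score, at least 3 SD from the plate mean, either direction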;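 further: B-score of the F/F0 ratio slope over 7 to 12 s after thallium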
# Lmaj promast: reduces viability of Leishmania major promastigotes; hit rate 9% among 200,000; AID 1063; resazurin fluorescence viability; inhibition, % at 10 µM; in the data active means inhibition above about 50%;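 further: promastigotes grown with compound for 44 hours at 28 °C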
# The depositor's hits bear a star; ? = inconclusive; . = no result shown.
SMILES,WT yeast gro inh,Ins promoter up,Insulin prom inh,KCC2 mod,ROMK mod,Lmaj promast
CN(C)c1ccc(/C=C/C(=O)c2ccccc2)cc1[N+](=O)[O-],32,0.83,.,0.26,0.93,100*
O=C(Cn1nnc(-c2ccc(S(=O)(=O)N3CCCC3)cc2)n1)Nc1ccccc1-n1cccc1,-9,-4,0,.,0.24,95*
CN(C)CCNC(=O)c1onc(CSc2ccc(F)c(F)c2)c1C(=O)NCCN(C)C,.,-0.84,.,0.47,.,.
COC(=O)c1c(-c2ccccc2Cl)noc1/C=C/N(C)C,-11,0.15,-115,-0.07,.,1
Cc1c(C(=O)O)cccc1-n1c(C)cc(/C=N/NC(=O)c2cc3ccccc3o2)c1C,15,-0.31,-11,-0.031,0.59,56*
CCN1CCN(CCNC(=O)CS(=O)(=O)Cc2nc(-c3ccc(C)cc3)oc2C)CC1,11,-0.96,.,.,.,46
O=C(O)c1cccc(Oc2ncnc3sc4c(c23)CCCC4)c1,-20,0.6,.,-2,-0.1,-7
C(=N\NC1=Nc2cccc3cccc1c23)/c1ccccc1,8,0.59,-34,-0.054,.,8
Cc1cc(C(=O)c2ccccc2)c(NC(=O)CCl)s1,1,-0.13,.,-0.08,.,100*
COc1ccc2cc3cc(C(=O)NCc4cccnc4)oc3nc2c1,-1,-0.14,-25,0.087,-0.33,15
Brc1ccc(-c2ccc(/C=N/Nc3nc4ccccc4[nH]3)o2)cc1,81,-0.53,32,-0.18,.,80*
Cc1cccc(C(CC(=O)NCc2ccco2)c2ccccc2)c1O (stereo not given),8,0.3,-30,0.058,1,11
COc1ccc(S(=O)(=O)CCC(=O)O)cc1,22,-0.88,-240,1.3,.,1
COc1ccc(-n2c(C)c(C(C)=O)c(C(C)=O)c2C)cc1OC,3,-0.45,71*,.,0.23,4
CC(C)c1cccc(C(C)C)c1OCCCCN1CCCC1,15,-0.18,-71,1.4,-0.64,92*
Cc1cccc2sc(NC(=O)Cn3cccc3)nc12,14,-0.28,.,12*,.,-5
COc1ccc(CCNC(=O)c2cc(-c3cc(C)ccc3O)n[nH]2)cc1OC,20,1,7,-0.35,.,89*
O=C1CC(c2cc(Br)ccc2F)c2cc3c(cc2N1)CCC3 (stereo not given),-2,-0.46,27,.,.,1
Cc1nn(C(C)C(=O)NCC2CCCO2)c(=O)c2cc3occc3n12 (stereo not given),61*,0.59,.,1.6,.,-12
CCOc1ccc(N2CC(C(=O)NCc3ccccc3)CC2=O)cc1 (stereo not given),-5,-0.32,20,-0.0021,-0.23,-4
Cc1ccc(OCCCNCCO)c(Br)c1,7,0.03,3,0.32,0.037,73*
COc1ccc(OC)c(-n2c(SC)nnc2-c2c[nH]c3ccccc23)c1,-17,0.18,.,.,.,65*
NC(=O)c1cc(Br)cc2c3c([nH]c12)CCCC3,66*,2.3,-14,.,0.82,27
N#C/C(=C(/O)c1ccc(-c2cccc([N+](=O)[O-])c2)o1)c1nc2ccccc2s1,27,-0.07,13,-2.9,1.2,-5
O=C(Cn1cc(SCc2ccccc2Cl)c2ccccc21)N1CCOCC1,-19,0.03,.,-0.092,-0.53,8
SMILES,WT yeast gro inh,Ins promoter up,Insulin prom inh,KCC2 mod,ROMK mod,Lmaj promast
Cc1ccc(-c2csc(NC(=O)c3cccc(S(=O)(=O)N4CCN(C)CC4)c3)n2)cc1,6,0.23,.,0.57,.,6
CCNC(=O)/C=C1\NC(C)(C)Cc2c1ccc1ccccc21,7,.,30,.,-1,100*
O=C(O)Cc1ccc(NC(=O)Nc2cccc(Cl)c2)cc1,-4,0.37,.,1.9,1,12
CCc1[nH]c(=O)c(C#N)c2c1CCCC2,2,0.33,-43,0.082,.,-4
CC(=O)NC(NC(=S)Nc1ccc(S(N)(=O)=O)cc1)C(Cl)(Cl)Cl (stereo not given),.,-0.3,.,0.006,.,.
Oc1ccccc1NCC(O)Cn1ccc2ccccc21 (stereo not given),58,0.97,-19,0.94,.,40
CC(C)CCN1CCN(Cc2cccn2-c2ccc(Cl)cn2)CC1CCO (stereo not given),-4,0.06,.,0.016,.,73*
